Screens from PubChem.
PNC assembly inh: High Content Assay for Compounds that inhibit the Assembly of the Perinucleolar Compartment | PC3M PTB-GFP, PNC prevalence imaging, 16 h; active compounds read low | activity change (PNC), negative = inhibition, % at 10 µM | actives 3.1% (n = 140,000) | AID 2417, 2010;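 active = readout at or below -70, meaning at least 70% loss of cells showing the perinucleolar compartment, a nuclear body marking cancer cells; inconclusive = readout between -30 and a set limit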
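Compounds are pinned in duplicate onto adhered PC3M cells stably expressing GFP-tagged PTB and incubated 16 h at 37 C. Cells are then fixed, nuclei stained with Hoechst, and PNC-positive cells counted.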
12-hLO inh: qHTS Assay for Inhibitors of 12-hLO (12-human lipoxygenase); purified 12-hLO, xylenol orange hydroperoxide absorbance; Potency, µM (series often up to 57.1 µM), usual class: inhibitors; actives 0.12% (n = 150,000); AID 1452, 2008; active = well fitted inhibition curve with a large enough effect; inconclusive = small, poorly fitted or top-dose-only effect; note: nearly all actives have a fitted effect of over 55% in size
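150 nM 12hLO, 25 mM Hepes pH 7.0 + 0.01% Triton X-100; cpd preinc 15 min RT; 40 uM arachidonic acid, 30 min RT; Fe-XO 30 min; A573/A405 ratio as read-out.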
HPGD inh: qHTS Assay for Inhibitors of HPGD (15-Hydroxyprostaglandin Dehydrogenase); 15-hydroxyprostaglandin dehydrogenase [NAD(+)] (Homo sapiens), P15428; purified HPGD, NADH fluorescence kinetic, PGE2 substrate; Potency, µM, actives largely listed as inhibitors; actives 4.3% (n = 150,000); AID 894, 2007
Target sequence (P15428 whole entry, looked up): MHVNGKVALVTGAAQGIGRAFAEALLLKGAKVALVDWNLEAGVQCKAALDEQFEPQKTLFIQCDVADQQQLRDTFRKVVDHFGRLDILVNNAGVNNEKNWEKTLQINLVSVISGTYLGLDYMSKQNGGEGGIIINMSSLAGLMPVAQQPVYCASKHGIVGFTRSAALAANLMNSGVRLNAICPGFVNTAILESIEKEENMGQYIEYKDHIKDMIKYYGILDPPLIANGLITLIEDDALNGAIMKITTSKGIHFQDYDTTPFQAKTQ
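20 nM HPGD preincubated 15 min at room temperature with compound in 50 mM Tris-HCl pH 8, 0.01% Tween 20. Started with 1 mM NAD+ and 30 uM prostaglandin E2; NADH fluorescence (360/450 nm) read 5 times over 30-s intervals, last minus first.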
ALDH1A1 block: qHTS Assay for Inhibitors of Aldehyde Dehydrogenase 1 (ALDH1A1); Aldehyde dehydrogenase 1A1 (Homo sapiens), P00352; Purified ALDH1A1, NADH fluorescence, propionaldehyde substrate; Potency, µM (doses to about 75.3 µM), usual class: inhibitors; actives 7.3% (n = 220,000); AID 1030, 2008
LMNA splice mod: qHTS Assay for Modulators of Lamin A Splicing; HeLa LMNA splicing GFP/RFP minigene ratio, 48 h; Potency, µM (doses to about 46.1 µM), actives largely listed as inhibitors; actives 0.01% (n = 200,000); active = well fitted inhibition curve with a large enough effect in the signal ratio, with a control signal flat, not every such curve was filed as active; inconclusive = small, poorly fitted or top-dose-only effect, or effect the other way, or a change in a side signal; the % refers to the signal ratio
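S3 HeLa cells stably expressing lamin A-EGFP splicing minigene plus DsRed2, 600 cells/well, 48 h compound exposure at 37C. Laser-scanning cytometry; analysed as GFP (500-530 nm)/RFP (575-640 nm) total intensity ratio; 0.5% DMSO vehicle.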
Hits are given with their value; n = inactive; u = inconclusive; x = no result given; [ ] = dose if it differs, or a comment. This is a sample that favours compounds with a hit; in the whole collection about 10% have one here. Unless noted, calls come from the whole dose curve; as a rule, active = well fitted inhibition curve with a large enough effect (not every such curve was filed as active); inconclusive = small, poorly fitted or top-dose-only effect, or another doubt; inactive = no such curve, though single readings can be large or run the other way.

SMILES | PNC assembly inh | 12-hLO inh | HPGD inh | ALDH1A1 block | LMNA splice mod
CCOC(=O)C1=C(N)OC2=C(C(=O)CCC2)C1c1ccc(C)s1 (configuration not stated) | -107.1 | n | n | u | n
CCOC(=O)c1ccc(N2C(=O)CC(N(Cc3ccc4c(c3)OCO4)C(=O)Nc3ccccc3)C2=O)cc1 (configuration not stated) | n | n | n | 13µM | n
COCC(=O)N1CCC[C@@]2(CCN(c3ncccn3)C2)C1 | x | n | n | n | x
O=c1cc(-c2c(F)c(F)c(F)c(F)c2F)oc2ccccc12 | n | n | n | 15.8µM | u
COC(=O)C1=C(C)NC(=S)NC1c1ccc(-c2ccccc2C(=O)OC)o1 (configuration not stated) | x | x | x | 16µM | n
CCNc1ccc(S(=O)(=O)N(C)C)cc1NCC(=O)Nc1c(F)cccc1F | n | n | n | u | n
Brc1ccc(-c2noc(COc3ccc4c(c3)CCC4)n2)o1 | -80 | n | n | n | n
C#CCN1C(=O)C(O)(c2c(C)[nH]c3ccccc23)c2ccccc21 (configuration not stated) | x | x | x | x | n
COc1cc(Cl)c(C)cc1NC(=S)NN | x | x | x | 11.2µM | u
CCOCCCNS(=O)(=O)c1ccc(OC)c(Cl)c1Cl | n | n | n | 2.2µM | n
O=C(Nc1cc2c(oc1=O)CCCC2=O)c1cccc(Cl)c1 | -106 | n | n | u | n
CCC(c1nnnn1Cc1ccco1)N(Cc1cc2cc(C)cc(C)c2[nH]c1=O)CC1CCCO1 (configuration not stated) | n | n | n | 13µM | n
O=c1[nH]c(SCc2cccc(Cl)c2)nc2[nH]ncc12 | x | x | x | n | x
O=C(Nc1cccc(C(F)(F)F)c1)c1ccc2nc(N3C(=O)CCC3=O)sc2c1 | n | n | u | u | n
CCC(NC(=O)CCl)c1ccc(C)cc1 (configuration not stated) | x | x | x | 8.91µM | u
O=C(NCc1cccs1)Nc1cccs1 | n | n | u | 17.8µM | n
CCOc1cc(CNc2ccc3c(c2)OCCO3)cc(Br)c1OCC | -83.2 | n | n | u | u
Cc1c(C(=O)NCCN(C)C)sc2nc3n(c(=O)c12)CCC3 | x | x | x | x | n
CCN(c1ccccc1)S(=O)(=O)c1nnc(NC(=O)C(C)(C)C)s1 | x | x | x | x | n
O=C(c1ccc(S(=O)(=O)N2CCCCCC2)cc1)N1CCN(c2ccccn2)CC1 | n | n | n | 12.6µM | n
CC(C)C1C(C#N)=C(N)Oc2n[nH]c(C(C)(C)C)c21 (configuration not stated) | u | n | n | n | n
COc1ccc2nc(SCC(=O)Nc3ccc(S(=O)(=O)N4CCCC4)cc3)c(C#N)cc2c1 | n | n | n | u | n
O=c1cc(CN2CCN(c3ccccc3O)CC2)nc2sccn12 | n | n | u | 25µM | n
O=S(=O)(c1ccc(NC(=S)NC2CCCC2)cc1)N1CCCC1 | x | x | x | 14µM | x
COc1ccc(OC)c(S(=O)(=O)N2CCC(C(=O)N3CCN(Cc4ccccc4)CC3)CC2)c1 | -80 | n | n | u | n
SMILES | PNC assembly inh | 12-hLO inh | HPGD inh | ALDH1A1 block | LMNA splice mod
COc1ccc(CNc2cc(C)nc3ncnn23)c(OC)c1 | u | n | 32µM | n | u
CCOC(=O)c1c(N)sc(C(=O)Nc2ccccc2)c1C | x | x | x | 10µM | n
CC(NC(=O)CCl)c1ccc(Cl)c(Cl)c1 (configuration not stated) | n | n | n | 10µM | u
NC(=O)c1c(NC(=O)c2ccco2)sc2c1CCC2 | n | n | u | u | n
COc1cc(/C=C(\C#N)C(=O)NCC2CCCO2)c([N+](=O)[O-])cc1OC (configuration not stated) | n | n | 28µM | u | n
CCOC(=O)CSc1nc2ccc(NC(=O)c3ccc(F)cc3)cc2s1 | x | x | x | x | n
O=C1CC(N2CCC(O)CC2)C(=O)N1c1ccc(Br)cc1 (configuration not stated) | n | n | n | 22µM | n
CC(C)C12CN3CC(C(C)C)(CN(C1)C3c1ccc3c(c1)OCO3)C2=O (configuration not stated) | n | n | n | 7.9µM | n
CN(CCc1ccc(Cl)c(Cl)c1)CCN1CCCC1 | x | n | n | n | x
CC(C)(C)n1nnnc1CN(Cc1ccc(F)cc1)Cc1ccco1 | n | n | n | 14.1µM | n
Cc1cc(C)c(S(=O)(=O)NCCc2sc(-c3cccnc3)nc2C)c(C)c1 | x | x | x | x | n
O[C@H](CCCN1CCN(c2ncc(F)cn2)CC1)c1ccc(F)cc1 | x | n | n | n | x
COc1ccc(-c2c(O)c3c(OC)c4c(cc3oc2=O)OC(C)(C)CC4)cc1 | x | n | n | n | n
O=C(CSc1ncnc2c1oc1ccccc12)NCc1ccco1 | u | n | 8.9µM | 11µM | u
CCCCOc1ccc(C(=O)CCN2CCOCC2)cc1 | x | x | x | 0.28µM | u
Cc1ccc(C)c(NC(=O)Cn2cnc3nc4c(cc3c2=O)CCCC4)c1 | x | x | x | x | n
Cc1ccc(COc2ccsc2C(=O)NN)cc1 | x | x | x | 6.3µM | n
O=C(CCn1nnc(-c2cccs2)n1)N1CCc2ccccc2C1 | u | n | 15.8µM | 28.2µM | n
Cc1cccc(Cn2c(CNS(=O)(=O)c3ccc(C(C)C)cc3)nc3cccnc32)c1 | x | x | x | x | n
Cc1ccc(C)c(NC(=S)N(Cc2cccc(Br)c2)CC2CCC(C(=O)O)CC2)c1 (configuration not stated) | x | x | x | n | u
Cc1ccc(C(=O)CNc2ccccc2C)cc1 | u | n | n | 11µM | n
COCCN(CCOC)c1nc(S(=O)(=O)c2ccc(C)cc2)c(Cl)s1 | n | n | n | n | u
COC(=O)c1c(C)sc(-c2c(-c3ccc4c(c3)OCCO4)[nH]c3[nH]c(=O)[nH]c(=O)c23)c1O | x | x | x | x | n
CC1=C(C(=O)OC(C)(C)C)C(c2cccs2)NC(=O)N1 (configuration not stated) | -95 | n | n | u | n
COc1cc(/C=C2/NC(=O)N(Cc3ccccc3F)C2=O)ccc1O | x | x | x | 6.31µM | x
SMILES | PNC assembly inh | 12-hLO inh | HPGD inh | ALDH1A1 block | LMNA splice mod
Cc1ccc2cc(CN(Cc3ccco3)C(=O)c3ccccc3)c(=O)[nH]c2c1C | n | n | n | u | n
O=C(CSc1nc2[nH]ncc2c(=O)n1-c1ccccc1Cl)N1CCCC1 | x | x | x | 31.6µM | n
CC(=O)c1cccc(NC(=O)c2ccoc2C)c1 | x | x | x | n | n
CCCCn1c(=O)c(-c2ccccc2)c(O)c2ccccc21 | n | n | n | u | n
COc1ccc(N(C(C)C(=O)N2CCC(Cc3ccccc3)CC2)S(C)(=O)=O)cc1 (configuration not stated) | x | x | x | n | u
COC(=O)C1=C(C(=O)c2ccccc2)C(c2cccs2)n2nnnc2N1 (configuration not stated) | u | n | n | 22µM | n
CC1(OC(=O)c2cnc3ccccc3n2)C(=O)C=C2C=C3CCCN3C=C2C1=O (configuration not stated) | x | n[11.4 µM] | n | n[13.5 µM] | n[9.22 µM]
COCCNC(=O)c1cnn2c1NC(c1ccco1)CC2C(F)(F)F (configuration not stated) | n | n | 25µM | u | n
CCCCC(CC)COC(=O)COc1ccc(Cl)cc1Cl (configuration not stated) | x | n | n | u | x
